Laboratory results published in ChEMBL document CHEMBL3988442, “University of Dundee, Small-Polar-MMV Screening Library” (2021).
The whole screen tested about 48,000 compounds, of which about 13,000 (27%) showed an effect of 50% or more. This is one part of the list.

Tested on: Wolbachia pipientis
Assay: Anti-Wolbachia Cell-Based Screen
Assay type: functional
Set-up: scale not given: in the data most compounds retested in dose-response had high values
Conditions: 5 µM

Row | SMILES | Percent Effect [%]
1 | CCc1nnc(CN2CCN(c3cccc(OC)c3)C(=O)C2)o1 | 104.5
2 | Cc1nc2ccccc2c(=O)n1Cc1nnnn1C1CC1 | -4.17
3 | Cc1ccccc1CSc1nc(N)cc(N2CCOCC(CO)C2)n1 (centres undefined) | 4.884
4 | Cc1cc(C(=O)N2CCCC(c3nccn3Cc3cscn3)C2)on1 (centres undefined) | -8.995
5 | CCC(NS(=O)(=O)N1CCOCC1)c1ccccc1OC (centres undefined) | -7.282
6 | Cc1ccc(C(C(=O)NCCN2CCC(CO)CC2)N(C)C)cc1 (centres undefined) | 0.4619
7 | O=c1c2c(ncn1CCO)nc1n2CCC1 | 3.555
8 | CCC(CC)n1ncc(C(=O)NS(=O)(=O)c2ccsc2)c1C | -0.139
9 | COCCn1nc(C(=O)N(C)Cc2cccnc2)ccc1=O | 131.6
10 | CCc1ccc(NC(=O)N2C[C@H]3C[C@H](C(=O)N4CCCC4)[C@@H](C2)O3)cc1 | 103.5
11 | Cc1cccnc1CSCCCNS(C)(=O)=O | -17.43
12 | COc1cc(C)sc1C(=O)NCCNc1ccccc1 | -4.959
13 | Cc1nc(C2CCCN(S(C)(=O)=O)C2)sc1Br (centres undefined) | 114.6
14 | Cn1ccc2ccc(C(=O)N3CCN(C(=O)N4CCOCC4)CC3)cc21 | 0.8109
15 | CCOC(=O)NC(CNC(=O)CCc1ccccn1)CC(C)C (centres undefined) | -10.22
16 | CC(C)CN1C(=O)CC[C@H]2CN(Cc3ncc[nH]3)CC[C@H]21 | -0.2124
17 | CCC(CC)C(=O)N1CCN(Cc2cc(-c3ccncc3)nn2C)CC1 | 102.3

Row | SMILES | Percent Effect [%]
18 | c1cnn(CC2CCCN2Cc2nc(-c3ccoc3)no2)c1 (centres undefined) | -2.106
19 | CCC(C)(C)C1CCCN1C(=O)c1coc(S(=O)(=O)NC)c1 (centres undefined) | 25.9
20 | COC(=O)[C@H]1C[C@@H](O)CCN1S(=O)(=O)c1ccc(F)cc1F | -1.254
21 | NC(=O)NC(=O)CCn1ccc(-c2ccsc2)n1 | -12.21
22 | CC(C)(C)NC(=O)CNC(=O)c1cccnc1Oc1cccnc1 | -29.24
23 | O=C(NC1CCCC1)c1nc2c(o1)CN(CCO)C2 | 4.983
24 | O=C(c1cocn1)N1C[C@@H]2COC[C@]2(COc2cccnc2)C1 | 92.15
25 | CN(C)S(=O)(=O)N1CCCC(c2cccc(Cc3ccccc3)n2)C1 (centres undefined) | 7.511
26 | CS(=O)(=O)N1CCN(C(=O)c2[nH]c3ccc(Cl)cc3c2Cl)CC1 | -22.4
27 | CS(=O)(=O)N1CCC(Oc2ccc(C(=O)N3CCSCC3)cc2Cl)CC1 | 7.501
28 | O=C(Cn1c(=O)oc2ccccc21)NCC(O)c1ccc2c(c1)CCO2 (centres undefined) | -5.514
29 | CC(C)CC(CCO)CNC(=O)N1CCOC2(CCCC2)C1 (centres undefined) | 9.888
30 | NC(=O)C1=NC2=NS(=O)(=O)c3ccccc3N2N1Cc1ccc(Cl)cc1 | 1.46
31 | CSc1[nH]c(=O)c(C(=O)N2CCCC2c2cccs2)cc1C#N (centres undefined) | 109.4
32 | Cn1nc(CN2CCCC2)c2c1CN(c1cnccn1)CC2.O=C(O)C(F)(F)F.O=C(O)C(F)(F)F | 110
33 | CN(Cc1cc[nH]n1)C(C(=O)O)c1ccc(Cl)cc1 (centres undefined) | -11.22
34 | CCC(NC(=O)c1cccc2cc[nH]c12)C(=O)N1CCOCC1 (centres undefined) | 1.714
